Screening data: PubChem BioAssay, Broad Institute
A selection: hits, their analogues and other compounds. The true share with any hit is near 2.1%.
U2OS ROS induce: raises reactive oxygen species in U2OS cancer cells | U2OS ROS induction, H2DCF-DA fluorescence | ROS induction (% of piperlongumine), % at 10 µM | 46,000 compounds, 2% hits | AID 624156; in the data active = ROS induction above about 79%, passing the limit was not always enough
YB-1 expression: YB-1 expression inhibition; U2OS, qRT-PCR YB-1 vs CDIP delta delta Cp, 16 h; stronger effect = higher value; zero = DMSO, each unit about twofold; delta delta Cp (YB-1 minus CDIP) (no concentration beside the values); 30,000 compounds, 0.37% hits; AID 434959;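 active = delta delta Cp rounded down to an integer at or above 3, about 3 SD of DMSO wells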;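 also: higher means less YB-1 transcript or more CDIP transcript relative to DMSO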
A number is an active result; 0 = inactive; - = not tested or not shown.

SMILES	U2OS ROS induce	YB-1 expression
C[C@H]1CN([C@@H](C)CO)C(=O)c2cccc(NC(=O)CCCCCC(=O)Nc3ccccc3N)c2O[C@@H]1CN(C)Cc1ccc(-c2ccccc2)cc1	91	0
O=C(O)CSc1c2c(nc3cc(C(=O)NCC4COc5ccccc5O4)ccc13)CCC2 (stereo unspecified)	0	-
C[C@H](CO)N1C[C@H](C)[C@H](CN(C)S(=O)(=O)c2cccs2)Oc2ncc(C#CC(C)(C)O)cc2C1=O	0	9.94
Cn1c(=S)n(CCSc2nc3ccccc3[nH]2)c2ccccc21	0	-
CC1(C)CCc2cc(-c3ccn(S(=O)(=O)c4cccc(C(F)(F)F)c4)n3)ccc2O1	0	0
C[C@H](CO)N1C[C@H](C)[C@@H](CN(C)Cc2ccc(-c3ccccc3)cc2)Oc2ccc(NC(=O)Cc3cn(C)c4ccccc34)cc2C1=O	199	0
CCOc1ccc(C(=O)NC(C)c2ccccc2)cc1 (stereo unspecified)	0	-
Cc1ccc(CNC(=O)c2cc(=O)[nH]c3ccc(Br)cc23)cc1	0	-
COc1cccc(C(=O)Nc2ccc(NC(=O)C3CCCCC3C(=O)O)cc2)c1 (stereo unspecified)	0	-
CNC[C@@H]1Oc2ccc(NC(=O)NC(C)C)cc2CC(=O)N([C@H](C)CO)C[C@@H]1C	127	0
O=C(NCc1ccccn1)C(c1ccccc1)c1ccccc1	0	-
CNC(=O)COc1ccc(Nc2nnc(-c3ccc(C)cc3)c3ccccc23)cc1	0	-
COc1ccccc1N1CCN(S(=O)(=O)Cc2ccccc2)CC1	0	-
C[C@H](CO)N1C[C@H](C)[C@@H](CN(C)Cc2ccc(-c3ccccc3)cc2)Oc2ccc(NC(=O)C3CCCCC3)cc2C1=O	103.6	0
c1ccc(-c2ccnc(-c3cc(-c4ccccc4)ccn3)c2)cc1	0	-
CCCN(CCC)S(=O)(=O)c1ccc(C(=O)Nc2cccc(SC)c2)cc1	0	0
CCOC(=O)c1cnn(C(=O)c2c(C)nc3ccccn23)c1N	0	-
COC(=O)COc1cccc(NC(=O)c2ccccc2F)c1	0	-
CCCc1cc(=O)oc2cc(OCC(=O)OCc3ccccc3)ccc12	0	-
Cc1ccc(SCc2cc(=O)[nH]c(Nc3nc(C)c4ccccc4n3)n2)cc1	0	-
Cn1ncc2c1ncn1nc(Cc3ccccc3)nc21	0	-
O=C(CCC1CCCC1)Nc1ccc2nc3n(c(=O)c2c1)CCCCC3	0	-
CN(C)c1ccc(-c2nc3ccc4ccccc4c3c3c2CCC3)cc1	0	0
CCc1ccc2nc(Nc3nc4ccccc4c(=O)[nH]3)nc(C)c2c1	132	-
COc1ccc(-c2cnc3c(c2)C(=O)N([C@H](C)CO)C[C@H](C)[C@H](CN(C)C(=O)Nc2ccc4c(c2)OCO4)O3)cc1	0	0
SMILES	U2OS ROS induce	YB-1 expression
C[C@H](CO)N1C[C@H](C)[C@H](CN(C)Cc2cccc(C(F)(F)F)c2)Oc2ncc(-c3cc4ccccc4o3)cc2C1=O	248	0
CC(C)c1ccc(NC(=S)NCc2ccc(C#N)cc2)cc1	0	-
COC(=O)Oc1ccc2c(=O)c(-c3ccccc3)coc2c1	0	-
COc1ccc(NC(=O)N(C)C[C@H]2Oc3c(cccc3N(C)C)C(=O)N([C@H](C)CO)C[C@@H]2C)cc1	79.4	0
Cc1noc(C)c1NC(=O)N(C)C[C@@H]1Oc2ccc(NC(=O)NC3CCCCC3)cc2CC(=O)N([C@H](C)CO)C[C@H]1C	0	0
C[C@@H]1CN([C@@H](C)CO)C(=O)Cc2cc(NC(=O)CCC(F)(F)F)ccc2O[C@@H]1CN(C)CC1CCCCC1	0	0
C[C@@H]1CCCCO[C@@H](CN(C)C(=O)CCCN(C)C)[C@@H](C)CN([C@H](C)CO)C(=O)c2cc(NC(=O)c3ccccc3)ccc2O1	0	9.6
COc1ccc(C(=S)N2CCC(C)CC2)cc1	0	-
COc1ccc(Cc2nccc3cc(OC)c(OC)cc23)cc1OC	0	0
COc1ccc(OCc2nnc3n2N=C(c2ccc(OC)c(OC)c2)C(c2ccccc2)S3)cc1 (stereo unspecified)	99.0	-
O=C(Cn1ccc2ccccc2c1=O)NCCC(=O)NC1CC1	0	-
CCCc1cc(=O)oc2c(C)c(OC(C)C(=O)O)ccc12 (stereo unspecified)	0	-
O=C1CC(C2CCCO2)C(=O)N1c1cccc(C(F)(F)F)c1 (stereo unspecified)	0	5.8
Cc1cc(C)c2nc(NC3=NC(c4ccccc4)CC(=O)N3)nc(C)c2c1 (stereo unspecified)	114	-
CC1CCCN(S(=O)(=O)c2ccccc2)C1 (stereo unspecified)	0	-
C[C@H](CO)N1C[C@H](C)[C@@H](CN(C)Cc2ccc(Oc3ccccc3)cc2)Oc2ccc(NC(=O)C3CCCCC3)cc2C1=O	83.8	0
Cc1ccc2nc(Nc3nc(CSc4nc5ccccc5s4)cc(=O)[nH]3)nc(C)c2c1	166	-
